The entries come from a sample that favours hits as a whole.
TTR transcr act – TTR transcription activators in neuroblastoma reporter cells, primary screen, cell-based, luminescence, SH-SY5Y, TTR promoter Gaussia luciferase | 100% = recombinant luciferase protein wells | AID 1117267, 2014 | activation, % at 16.7 µM | 92,000 tested, 1.3% active;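 active = activation above the mean of all tested compounds plus 3 SD, cut at about 9.5% in these data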;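 also: cells exposed to compounds for one day before reading; 0% = median of all test compound wells on the plate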
TTR inh HuH7 – TTR promoter reporter inhibitors in hepatoma cells, counter-screen for TTR transcription activator project, cell-based, luminescence, HuH7 hepatoma; HuH7 TTR promoter-Gaussia luciferase reporter; 1,100 tested, 4% active; shares compounds with TTR transcr act; AID 1117279, 2014; inhibition, % at 16.7 µM;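 active = average inhibition above the solvent-only control wells' mean plus 3 SD, cut at about 15% in these data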;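 also: 0% = cells with DMSO only and 100% = cells with inhibitor control FD; inhibitors lower well luminescence so higher value means more inhibition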
TTR up confirm – TTR transcription activators, retest, confirmation, cell-based, luminescence, SH-SY5Y, triplicate | shares compounds with TTR transcr act | SHSY5Y TTR promoter Gaussia luciferase; 100% = purified Lucia enzyme wells, no cells | activation, % at 16.7 µM | 1,100 tested, under 10 active | AID 1117280, 2014;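 active = mean activation above a set limit taken from the earlier primary screen, cut at about 11% in these data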;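 also: 0% = DMSO-treated cells and 100% = recombinant Lucia luciferase without cells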
An asterisk follows results filed as active.

SMILES	TTR transcr act	others
Cn1cccc1C(=O)NC(=O)COC(=O)C12CC3CC(CC(O)(C3)C1)C2	10.5*	TTR inh HuH7=-6.2;TTR up confirm=-0.8
COc1ccc(-c2cc(=O)oc3cc(OCC(C)=O)ccc23)cc1	0.2
CCOC(=O)Cc1c(C)nc(Cc2ccc(OC(C)C)cc2)[nH]c1=O	-0.7
CCCn1c(C(O)c2ccc(OC)cc2)nc2ccccc21 (stereo not given)	9.8*	TTR inh HuH7=-16.7;TTR up confirm=0.4
O=C(COc1ccc(Br)cc1)Nc1ccc(S(=O)(=O)Nc2ccccn2)cc1	-1.1
COC(=O)C1=C(N)Oc2cc(C)n(Cc3cccnc3)c(=O)c2C1c1ccc(OC)c(OC)c1 (stereo not given)	18.0*	TTR inh HuH7=-8.7;TTR up confirm=0.2
CC1=C(C)[N+](=O)C2CCCCC2N1[O-] (stereo not given)	13.0*	TTR inh HuH7=-6.3;TTR up confirm=-0.3
O=C(CCN1CCOCC1)c1ccccc1	-2.1
COc1ccc(S[C@]2(C(=O)N3CCOCC3)CC(=O)N(c3ccc(Cl)cc3)[C@@H]2c2ccc(OC)cc2)cc1	-1.3
CCCCCCCCN1C(=O)[C@@H](CC(=O)N2CCSCC2)C[C@@]2(C(=O)OC)C1=C[C@H](C(C)C)O[C@@H]2C1CC1	-1.3
COc1cccc(C(=O)NCCC2=CCCCC2)c1OC	1.0
Cc1ccc2nc(SCC(=O)c3ccc(Cl)cc3)nc(=O)n2c1	1.6
O=C(CCc1ccccc1-c1ccccc1CCNC(=O)c1c(F)cccc1F)NCc1ccccc1	-1.4
CCNC(=O)CC1C(=O)N(c2ccccc2)C(=O)N1Cc1ccc(OC)cc1 (stereo not given)	0.9
CC(C)(C)c1nnc(NS(=O)(=O)c2cc(Cl)ccc2Cl)s1	2.0
CCN1CCN(c2nc3sc4c(c3c3ncnn23)CC(C)CC4)CC1 (stereo not given)	11.4*	TTR inh HuH7=-30.9;TTR up confirm=-0.2
COc1ccc(-c2cc(C(F)(F)F)n3nc(C(=O)N(C)Cc4ccccc4)cc3n2)cc1OC	0.2
COc1cc2c(cc1OC)C1=NC(=O)CN1C(SCc1ccc(C)cc1)=N2	-1.9
O=C(O)c1ccc(N2CC3CC(C2)c2cccc(=O)n2C3)c(NC(=S)Nc2ccc(Cl)cc2Cl)c1 (stereo not given)	10.6*	TTR inh HuH7=-3.9;TTR up confirm=0.1
CN(C)c1ccc(C(=O)OCC(=O)N2CCCC2)cc1	13.0*	TTR inh HuH7=-14.7;TTR up confirm=-0.5
CC(/C=C/c1ccccc1)=N/NC(=O)C(O)c1ccccc1 (stereo not given)	3.1
CCOC(=O)[C@@H](NC(=O)CC[C@H]1O[C@@H](n2cc(C)c(=O)[nH]c2=O)C[C@@H]1O)C(C)C	-0.4
O=C(COC(=O)c1ccc(O)cc1)Nc1ccc(N2CCCCC2)cc1	3.4
CC1CCCC(n2c(=S)[nH]c3ccccc3c2=O)C1C (stereo not given)	-1.1
O=C(CCN1CCOCC1)Nc1cc(C(=O)Nc2ccccc2F)ccc1N1CC2CC(C1)c1cccc(=O)n1C2 (stereo not given)	0.5
SMILES	TTR transcr act	others
O=C(NC1CCCC1)C(c1ccccc1)n1c(CSCCOc2ccccc2)nc2ccccc21 (stereo not given)	-0.1
CCOC(=O)[C@H]1[C@H]2COc3ccc(Cl)cc3[C@@H]2N2C(=O)c3cc(Br)ccc3NC(=O)[C@@]12C	15.9*	TTR inh HuH7=5.4;TTR up confirm=-0.5
O=C(CCCCCN1C(=O)[C@@H]2Cc3ccccc3CN2C1=O)Nc1ccccc1F	11.1*	TTR inh HuH7=-12.7;TTR up confirm=-0.6
COCCCNC(=O)C[C@H]1C[C@@]2(C(=O)OC)C(=C[C@H](C3CCCC3)O[C@@H]2C)N(Cc2cccc3ccccc23)C1=O	-0.2
Cc1cn(CC(=O)c2ccccc2)c2ccccc12	0.5
Cc1cc(C)c(NC(=O)COC(=O)C23CC4CC(CC(O)(C4)C2)C3)c(Cl)c1	1.7
CN1CCN(NC(=O)c2ccc(Cl)s2)CC1	-0.6
N#Cc1c(-c2ccccc2)nc2n1CCS2	0.5
C[C@@H]1CN([C@@H](C)CO)C(=O)CCCn2cc(nn2)CO[C@H]1CN(C)C(=O)Nc1ccc(N2CCN(C)CC2)cc1	1.6
COC(=O)[C@@]1(C)[C@H]2C(=O)N(Cc3ccccc3)C(=O)[C@H]2[C@H]2CN(C)C(=NC3CCCCC3)N21	4.6
NC(=O)c1ccsc1NC(=O)COC(=O)CCOc1ccccc1	0.8
O=C(C[C@H]1C/C=C\C[C@H](NC(=O)OCC2c3ccccc3-c3ccccc32)C(=O)OC[C@H](Cc2ccccc2)NC1=O)N[C@H](CO)Cc1ccccc1	-2.0
Cc1ccccc1CN1CCCCC(NC(=O)c2ccc(Br)cc2)C1=O (stereo not given)	-1.3
O=C(CCCCCCCCC(=O)N/N=C/c1ccco1)N/N=C/c1ccco1	0.8
O=C(CSc1cccc[n+]1[O-])Nc1cc2c(cc1Cl)C(=O)c1ccccc1C2=O	-1.9
COc1ccccc1NC(=O)NNC(=O)c1cc2ccccc2cc1O	-0.2
COc1cc(C2NC(=O)NC(C)=C2C(=O)OC2CCCC(C)C2)cc(Br)c1O (stereo not given)	10.7*	TTR inh HuH7=-12.2;TTR up confirm=-1.0
COc1ccccc1NC(=S)OCCN1CCCC12CCC(c1ccccc1)CC2 (stereo not given)	0.6
CCCCCCCC(=O)NC1=NC(=O)C(C)(C)S1	12.6*	TTR inh HuH7=3.4;TTR up confirm=0.6
COc1cc(OC)c2c(C)cc(=O)oc2c1C(CCN1CCN(c2ccccc2)CC1)c1ccc2c(c1)OCO2 (stereo not given)	-7.3
C[C@@H]1ON(C)[C@H]2C[C@H]3c4[nH]c5ccc(-c6ccc7c(c6)OCO7)cc5c4CCN3C[C@@H]12	0.1
CCOC(=O)c1sc(N(Cc2ccccc2)C(=O)COC(=O)c2ccccc2O)nc1C	13.0*	TTR inh HuH7=-13.5;TTR up confirm=0.7
COc1ccc(OC)c(C2C(C(=O)c3ccco3)=C(O)C(=O)N2CC2CCCO2)c1 (stereo not given)	-0.2
CCN(CC)C(=O)[C@H]1CC(CC(=O)NCC23CC4CC(CC(C4)C2)C3)C(=O)N2CCc3c([nH]c4ccccc34)[C@]12C (stereo not given in full)	2.3
CC(C)[C@@H]1Cc2[nH]c(=O)[nH]c(=O)c2[C@H](C)O1	0.5
SMILES	TTR transcr act	others
FC(F)(F)c1ccccc1Cn1ccc2ccc(-c3ccc4ccn(Cc5ccccc5)c4c3)cc21	-1.7
O=C(Cn1[nH]c(=O)c2ccccc2c1=O)Nc1ccc(-c2nnc3n2CCCCC3)cc1	11.6*	TTR inh HuH7=-15.3;TTR up confirm=1.1
Cc1cc(C)cc(NC(=S)N2CCN(c3ccc(F)cc3)CC2)c1	1.2
O=C(NCCN1CCCC1)c1ccccc1Cl	0.1
COc1ccc(Cn2cc(COC(=O)NCCc3c[nH]c4ccccc34)nn2)cc1	1.7
CC(C)C(=O)N1CCCC1(C)C(=O)NCc1ccc(Cl)cc1 (stereo not given)	0.7
CCCCc1ccc(-c2noc(CCC(=O)NCC)n2)cc1	-1.4
COC(=O)[C@]12CCCCC=C1N(Cc1ccc(OC)cc1)C(=O)[C@@H]2CC(=O)N1CCCCC1	-0.2
CCn1c(COc2ccc3c(c2)OCO3)nnc1SCC(=O)O	13.0*	TTR inh HuH7=-4.6;TTR up confirm=0.2
CC(=O)c1ccc(NC(=O)CN2CCC(NC(=O)C3CCCCC3)CC2)cc1	3.9
O=C(NC(=O)c1ccccc1Cl)Nc1ccc(-c2cnco2)cc1	-0.3
Cc1noc(C)c1COc1ccc(C(=O)Nc2ccccn2)cc1	0.3
COc1ccc(C(c2ccc(OC)cc2)N2CCN(C(=O)c3noc(C)c3[N+](=O)[O-])CC2)cc1	0.2
COc1ccc(-c2cc(=O)[nH]c(N3CCN(Cc4ccccc4)CC3)n2)cc1	1.2
CCN(CC)C(=O)C1=C(C)N(Cc2ccc(OC)cc2)C(=O)C(CC(=O)NC2CCCCC2)C1 (stereo not given)	-1.0
O=C(CCCOc1ccccc1)N1CCN(S(=O)(=O)c2cccs2)CC1	26.9*	TTR inh HuH7=-10.1;TTR up confirm=3.8
